Assay outcomes from PubChem.
In the library only some 1.7% were active in any assay of this set; here they are far more common.
beta cell repl: inducers of beta-cell replication in MIN6 cells. AID 2380. actives 0.29% (n = 330,000). MIN6 cells proliferation, ATPlite luminescence, 48 h; cells starved in 0.2% serum; 100% = growth in 10% serum. proliferation, % at 10 µM;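 active = compounds whose signal lies at least 3.5 SD above the mean of all wells on their plate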;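 also: 0% = DMSO-treated cells in low-serum medium and 100% = 10% serum control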
H9c2 TAG inh: inhibitors of triacylglycerol accumulation; inhibition, % at 12.5 µM; actives 0.66% (n = 230,000); H9c2 cells, Nile Red lipid (TAG) fluorescence; cells loaded with 200 µM oleic acid; AID 651582;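 active = pattern-corrected inhibition of lipid staining of at least 50% with the nuclear-stain viability signal not falling by more than 50%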;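 also: 0% = DMSO wells and 100% = triacsin C control wells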
CHT block: human CHT choline transport inhibition; AID 488975; actives 0.86% (n = 310,000); CHT-expressing cells, membrane potential dye, choline response; stronger effect = lower value; B-score at 10 µM; Q9GZV3;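 active = B-score over 3 SD under the library average, and starting fluorescence ratio not unusually high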;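 also: choline stimulus applied at its EC90 after an EC20 pre-addition; B-score computed on integrated fluorescence ratio after choline addition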
Target sequence (Q9GZV3 whole entry, looked up): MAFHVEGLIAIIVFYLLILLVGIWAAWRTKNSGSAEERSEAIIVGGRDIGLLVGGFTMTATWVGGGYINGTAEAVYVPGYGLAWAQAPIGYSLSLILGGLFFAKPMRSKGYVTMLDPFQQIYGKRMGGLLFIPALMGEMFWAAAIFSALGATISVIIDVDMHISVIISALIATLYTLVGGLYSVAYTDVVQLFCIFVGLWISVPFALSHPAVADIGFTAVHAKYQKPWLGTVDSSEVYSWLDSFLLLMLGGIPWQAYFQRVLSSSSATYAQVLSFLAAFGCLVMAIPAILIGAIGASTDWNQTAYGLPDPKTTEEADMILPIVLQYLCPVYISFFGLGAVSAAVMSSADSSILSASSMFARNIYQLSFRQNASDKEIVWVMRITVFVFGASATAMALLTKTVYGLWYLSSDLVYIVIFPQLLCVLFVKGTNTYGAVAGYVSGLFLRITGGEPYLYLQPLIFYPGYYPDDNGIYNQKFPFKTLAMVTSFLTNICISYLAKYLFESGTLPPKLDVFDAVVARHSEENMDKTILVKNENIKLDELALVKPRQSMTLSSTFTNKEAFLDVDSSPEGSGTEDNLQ
CHT PAM: human CHT allosteric activation; actives 0.49% (n = 310,000); CHT-expressing cells, membrane potential dye, choline EC20; stronger effect = higher value; LV-AA mutant CHT in HEK293 cells; B-score at 10 µM;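 active = initial fluorescence not abnormally high and integrated response B-score, plate-corrected, over 3 SD above library mean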
CHT inh conf: confirmation of human choline transporter CHT inhibitors. shares compounds with CHT block. CHT-expressing cells, choline membrane potential dye; LV-to-AA substituted CHT, HEK293 cells. CHT activity remaining % of control (stronger effect = lower value), % at 10 µM. actives 70% (n = 2,400);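 active = choline transporter activity left, mean of duplicates at 10 µM, below buffer-only control mean minus 3 SD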;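 also: depolarization triggered by choline at its EC90 following an EC20 pre-addition; 0% = hemicholinium-3 full block and 100% = buffer-only control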
HEK293 MPD ctr: counter-screen for CHT inhibitors: effect in parental HEK293 cells. shares compounds with CHT block. membrane potential dye, choline response; active = decrease or increase beyond buffer ±3SD. membrane potential ratio readout (active if shifted either direction beyond buffer ±3SD; no single direction) at 10 µM. actives 4% (n = 2,400). AID 493222;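 also: parental cells lack the transporter so any hit is non-specific; ratio is peak minus trough fluorescence over baseline after EC90 choline challenge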
Numbers without * were called inactive; i = inactive; · = no result given.

SMILES	beta cell repl	H9c2 TAG inh	CHT block	CHT PAM	CHT inh conf	HEK293 MPD ctr
Cc1cc(=O)oc(C)c1C(=O)Nc1ccc(F)cc1	2	0	i	i	·	·
CCCn1nc2cc(C(=O)NCc3ccc(C)cc3)ccc2c1OCC	4	10	-5.6*	i	56%*	i
COc1ccc(NC(=O)CCCNC(=O)c2ccc(Cl)cc2)cc1OC	0	·	-6.6*	i	i	i
Cc1ccc(N2NC(=O)/C(=C\c3cc4c(cc3[N+](=O)[O-])OCO4)C2=O)cc1C	·	·	-5*	i	42%*	i
O=C(c1cccc(C(F)(F)F)c1)C1CCCN(Cc2cccc(OCCO)c2)C1 (centres undefined)	-2	·	i	i	·	·
Cc1cc(S(=O)(=O)NCc2ccncc2)c(C)cc1Br	-7	-38	-5*	i	67%*	i
Cc1ccc(C(=O)Nc2cccc(C(F)(F)F)c2)cc1NC(=O)c1csc(-c2ccncc2)n1	-4	12	-8*	i	25%*	i
O=C(C[n+]1cccc(Br)c1)c1ccc(-c2ccccc2)cc1	2	·	-15*	i	-0.8%*	i
COc1cccc(-c2cnc(C(O)c3ccc(Cl)cc3C)[nH]2)c1 (centres undefined)	·	-10	·	·	·	·
Cc1cccc(C)c1OCc1cc(C(=O)N2CCN(C3CCCC3)CC2)no1	-4	-6	-6.3*	i	53%*	i
O=C(Nc1nc(-c2cccs2)c(C(=O)C(F)(F)F)s1)c1ccco1	1	10	-5.2*	i	i	i
c1ccc(CN2CCC3CC2c2cc(N4CCCCC4)ccc23)cc1 (centres undefined)	·	2	·	·	·	·
Cc1cc(=O)[nH]c2c1c(C)nn2-c1ccccc1	-3	0	i	i	·	·
COc1ccc(CN(C)c2ncnc3sccc23)c(OC)c1OC	0	·	i	i	65%*	i
CC1CCN(S(=O)(=O)c2nnc(NC(=O)c3cccc([N+](=O)[O-])c3)s2)CC1	-7	·	-9.6*	i	60%*	i
Cc1ccc(C)c(S(=O)(=O)N2CCN(C(=O)c3ccnn3C)CC2)c1	-3	5	i	i	·	·
Cc1ccc(C(=O)c2c3ccc(C(F)(F)F)cc3[n+]([O-])n2CCCN)cc1	-2	28	-5.9*	i	40%*	2.6*
Cc1ccc(C(=O)NCC(=O)OCC(=O)Nc2ccccc2C#N)s1	-1	-6	-13*	i	65%*	i
Cc1ccc(C)[n+](CC(=O)c2ccc(-c3ccccc3)cc2)c1	-4	-5	-4.9*	i	25%*	i
COc1cc(S(=O)(=O)N(Cc2ccccc2)Cc2ccccn2)ccc1-n1cnnn1	1	·	i	i	·	·
CC#CCN(CC#CC)S(=O)(=O)c1ccc(-n2cnnn2)c(OC)c1	0	·	-6.8*	i	59%*	i
O=C1NC(c2ccccc2)=C(c2ccc3ccccc3n2)C(c2ccncc2)N1 (centres undefined)	-2	·	-6.3*	i	47%*	i
CCOC(=O)c1cnc2c(C(F)(F)F)cccc2c1N1CCOCC1	-2	-3	-5.8*	i	52%*	i
CCc1cc(CNC(=O)c2ccc(OC)c(OC3CCN(C(C)C)CC3)c2)on1	-3	11	-16*	i	2.2%*	i
N#Cc1c2c(c(NCCCN3CCOCC3)n3c1nc1ccccc13)CCC2	0	18	i	i	·	·
SMILES	beta cell repl	H9c2 TAG inh	CHT block	CHT PAM	CHT inh conf	HEK293 MPD ctr
C[C@]12c3[nH]c4ccccc4c3CCN1C(=O)C(CC(=O)NCC13CC4CC(CC(C4)C1)C3)C[C@@H]2C(=O)N1CCOCC1 (some centres undefined)	-5	13	·	·	·	·
CCOC(=O)C1CCN(C(=O)Cn2ncc3c([nH]c4ccccc43)c2=O)CC1	-1	·	i	i	·	·
CCCCCc1cc(=O)oc2c(C(CCN3CCCCC3)c3cc(OC)c(OC)c(OC)c3)c(OC)cc(OC)c12 (centres undefined)	-9	80*	-6.1*	i	51%*	i
CCOC(=O)CC1(CC(=O)OCC)NC(=O)c2c(C)sc(C(=O)OCC)c2N1	-3	21	-5.1*	i	38%*	i
Cc1cc(NS(=O)(=O)c2ccc(NC(=O)/C=C/c3c(F)cccc3Cl)cc2)nc(C)n1	-3	-18	-5.7*	i	31%*	i
Cc1cc(NS(=O)(=O)c2ccc(NC(=O)/C=C/c3c(F)cccc3Cl)cc2)no1	-2	-4	i	i	·	·
CC1=NN(c2ccccc2)C(=O)/C1=C/c1c(O)n(-c2ccc(F)cc2)[nH]c1=O	-2	·	-5.9*	i	54%*	i
O=C(COC(=O)CCS(=O)(=O)c1ccc(F)cc1)NC1CCCCC1	-4	11	·	·	·	·
CN(CCO)S(=O)(=O)c1ccc2c(c1)C(=NN)c1cc(S(=O)(=O)N(C)CCO)ccc1-2	2	·	i	i	·	·
CC1CC(C)CN(C(=O)CN2C(=O)NC3(CCCCCC3)C2=O)C1 (centres undefined)	-3	2	·	·	·	·
CCOc1ncccc1C(=O)OCC(=O)c1ccc(F)cc1	-1	·	i	i	·	·
O=C(NC1CCCCCCC1)c1ccc(S(=O)(=O)N2CCCC2)cc1	-2	9	-11*	i	44%*	i
CC(NC(=O)Cc1ccc(S(=O)(=O)N2CCOCC2)s1)c1ccc(Br)cc1 (centres undefined)	·	-2	·	·	·	·
O=c1sc2ccccc2c(N2CCOCC2)c1[N+](=O)[O-]	-1	12	i	i	·	·
CC(C)C(NC(=O)c1ccccc1)C(=O)N/N=C\c1ccco1 (centres undefined)	-5	·	i	i	·	·
O=C(Cn1cc(C(F)(F)F)ccc1=O)N/N=C/c1cccc(Cl)c1	-3	-9	i	i	·	·
NC(=O)c1sc(-c2ccsc2)cc1NS(=O)(=O)c1ccc(C(F)(F)F)cc1	-6	4	-6.9*	i	i	i
COc1ccc(CCNC(=O)c2ccc([N+](=O)[O-])cc2)cc1	-5	-7	i	i	·	·
O=C1c2cccc([N+](=O)[O-])c2C(=O)N1CCO	-2	-6	i	i	·	·
Cc1nc2c(sc3nc4c(cc32)COC(C)(C)C4)c(=O)n1CC(=O)NCc1ccco1	·	·	i	i	·	·
N#C/C(=C\c1ccccc1)C(=O)NNS(=O)(=O)c1ccc(Br)cc1	-3	9	·	·	·	·
C=CCC[C@@H](Cc1ccc(F)cc1)C(=O)OC[C@@H](Cc1ccccc1)NC(=O)[C@@H](CC=C)CC(=O)N[C@@H](CO)Cc1ccccc1	-6	18	·	·	·	·
CN(C(=O)c1ccccc1Cl)C1CCCCC1	-1	·	-6.7*	i	i	i
Cn1c(CNC(=O)c2ccco2)nnc1SCC(=O)Nc1c(F)cc(F)cc1Br	-1	30	i	i	·	·
CC#CC[N+](C)(C)CCCCCCCC	-1	-25	i	i	·	·
Cc1ccccc1OCc1nnc(SCC(=O)O)n1-c1ccccc1	2	-6	i	i	·	·
